We go through 103 compounds from PubChem BioAssay AID624169 (The Scripps Research Institute Molecular Screening Center, 2012).

Where “and” joins values, the source holds several entries; their conditions need not be identical. Equal entries are not always repeated. Among all 360,000 compounds or so, about 2,400 (0.67%) were called active. This is one part of a sample in which actives are shown more often than they occur. A number with no mark means an inactive call.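 How the source made its calls: active means activation above a run cutoff, the mean activation of all tested compounds plus 3 SD (cut at about 14% in these data); inactive means the rest.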

The target in the experiment is 5-hydroxytryptamine receptor 2A (Mus musculus) (UniProt P35363). Kind of experiment: mouse Htr2a agonists via beta-arrestin recruitment, primary screen, cell-based, luminescence (AID 624169).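 Further: 0% = plate median of compound wells and 100% = 30 µM serotonin.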 Conditions: CHO-K1 mHTR2A beta-arrestin complementation, at 7.6 µM, hits give high values, percent of 30 µM serotonin response.
5-hydroxytryptamine receptor 2A (Mus musculus), sequence (P35363 whole entry, looked up): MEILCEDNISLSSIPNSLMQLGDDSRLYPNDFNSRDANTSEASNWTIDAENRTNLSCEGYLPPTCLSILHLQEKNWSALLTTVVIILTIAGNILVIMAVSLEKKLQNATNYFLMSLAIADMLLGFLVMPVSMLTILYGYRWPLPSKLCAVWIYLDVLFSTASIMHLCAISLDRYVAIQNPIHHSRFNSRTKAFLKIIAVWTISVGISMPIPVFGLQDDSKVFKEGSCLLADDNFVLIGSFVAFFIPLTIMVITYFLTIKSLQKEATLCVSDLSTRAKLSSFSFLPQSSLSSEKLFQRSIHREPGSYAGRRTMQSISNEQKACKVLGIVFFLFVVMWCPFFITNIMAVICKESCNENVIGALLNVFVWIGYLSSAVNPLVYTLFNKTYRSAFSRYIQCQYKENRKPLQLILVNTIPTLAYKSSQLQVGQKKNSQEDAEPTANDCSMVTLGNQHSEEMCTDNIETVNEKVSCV
Consider `Cc1ccc(Cn2cc(CN3CC(N4CCN(C)CC4)CS3(=O)=O)nn2)cc1` (stereo not drawn), for which the activation is -3.17%.
To `O=C(O)c1ccccc1Cc1ccc(F)c2ccccc12` belongs -0.35%; to `C/C(=N\NC(=S)NC1CCCCC1)c1ccc(C)o1`, 21.6% (active).
To `Cc1ccc(C(=O)N2CCN(C3CCCCC3)CC2)s1` belongs 7.15%.
The same measure for `CNc1ccc(SC#N)cc1`: 8.45%; for `O=C(NCc1ccccc1)[C@@H]1CSC2c3ccccc3C(=O)N21` (stereo partly drawn): 1.3%; for `C/C(=N\NC(=O)COc1c(C)cccc1C)c1cccs1`: 14.4% (active).
On to `Cn1ncc2c(N3CCCCC3)nc(NCCCO)nc21`, for which the activation is 1.52%.
The same measure for `Brc1cc(Br)c(Oc2cc(Br)c(Br)cc2Br)cc1Br`: 4.05%; for `Cc1noc(C)c1COc1ccccc1C(=O)N(C)CC(=O)Nc1cccc(F)c1`: -2.16%.
On to `CCN(CC)CCn1cnc2c1c(=O)n(CCOC(=O)c1cc(OC)c(OC)c(OC)c1)c(=O)n2C`, for which the activation was -1.4%.
The same measure for `COc1ccc(Cn2c(=O)sc3ccccc32)cc1OC`: 8.35%; for `Cc1ccc(S(=O)(=O)N2CCN(c3ncnc4ccccc34)CC2)cc1`: 16.6% (active); for `CCOC(=O)N1CCN(C(=O)C[C@@H]2C[C@@]3(C(=O)OC)CCCCC=C3N(CCC3=CCCCC3)C2=O)CC1`: -5.86%.
The same measure for `CC(=O)c1ccc(NC(=O)C(C)OC(=O)c2ccc(NS(=O)(=O)c3ccc4[nH]c(=O)[nH]c4c3)cc2)cc1` (stereo not drawn): -1.56%.
The same measure for `O=C(CCC(=O)N1CCN(S(=O)(=O)c2ccc(Cl)cc2)CC1)NCc1cccc(C(F)(F)F)c1`: -0.98%.
For the compound `CCc1ccc(N2CC(C(=O)Nc3ccc(S(=O)(=O)Nc4nccs4)cc3)CC2=O)cc1` (stereo not drawn), the activation is -3.72%.
The same measure for `Cn1nnnc1-c1cc(Cl)cc(Cl)c1`: 2.61%.
To `C[C@@H]1ON(C)[C@H]2C[C@H]3c4cc(N5CCN(C)CC5)ccc4CCN3C(=O)[C@@H]12` belongs 29.5% (active); to `CCOC(=O)c1cccc(NC(=O)CN(c2ccc(C)cc2)S(=O)(=O)c2c(C)noc2C)c1`, 4.56%; to `O=C(OCc1cn([C@H]2C[C@H](c3ccccc3)N(C(=O)c3cccs3)C[C@@H]2O)nn1)c1ccccc1`, 0.06%.
The same measure for `CNS(=O)(=O)c1cccc(C(=O)OCC(=O)N2c3ccccc3NC(=O)C2(C)C)c1`: -2.19%.
With `O=C(OCC(=O)N1CCOCC1)c1ccc2ccccc2c1`, the activation was 14.5% (active).
The same measure for `COCCCn1cc(CN2CC(N(C)C)CS2(=O)=O)nn1` (stereo not drawn): 5.48%; for `N#Cc1c(NC(=O)CCCl)sc2c1CCCCC2`: 20% (active); for `COc1ccc(-c2cc(C(=O)N3CCN(Cc4ccc5c(c4)OCO5)CC3)on2)cc1OC`: -7.64%.
As for `COC(=O)[C@@]1(Cc2ccc(F)cc2)[C@H]2c3cc(C(=O)N4CCCC4)n(C[C@H](O)CO)c3C[C@H]2CN1C(=O)c1ccccc1`, the activation was 3.75%.
The same measure for `Cc1oc2cc(Br)c(O)c(Br)c2c1C(=O)c1ccccc1`: 16% (active); for `CSc1ccc(NC(=O)N2CC(C)OC(C)C2)cc1` (stereo not drawn): -3.29%.
The same measure for `COc1ccc(C2/C(=C(/O)c3ccccc3)C(=O)C(=O)N2c2ncccn2)cc1OC` (stereo not drawn): -1.25%; for `COc1ccc(/C=N/NC(=O)C(C)N(c2ccc(OC)cc2)S(C)(=O)=O)cc1` (stereo not drawn): -1.2%.
To `CC(=O)c1sc(NC(=O)CCN2C(=O)C3CC=CCC3C2=O)nc1-c1ccccc1` (stereo not drawn) belongs -2.19%; to `Cc1ccccc1CN1CCC(C(=O)Nc2ccc(Oc3cccnc3)cc2)CC1`, -1.91%; to `O=C1N(Cc2ccc3c(c2)OCO3)c2ccccc2C1(O)c1c[nH]c2ccccc12` (stereo not drawn), 4.88%.
Turning to `Cc1ccc(C)c(S(=O)(=O)N2CCN(c3ncnc4sccc34)CC2)c1`, the activation was 4.9%.
To `O=C(O)Cc1csc(-c2cccc(Oc3ccccc3)c2)n1` belongs 5.47% and 2.04%; to `CCCC(=O)N1c2ccc(-c3csc(N)n3)cc2CC1C` (stereo not drawn), 1.22%.
The same measure for `NNc1cccc(C=Cc2ccccc2)cc1=O`: 15.7% (active).
`COC(=O)CSc1nnc(-c2cccnc2)o1`: the activation is 1.04%.
To `CC(=O)N1c2ccc(S(=O)(=O)N3CCC(C(=O)NC4CCCCC4C)CC3)cc2CC1C` (stereo not drawn) belongs 15.7% (active).
`COc1ccc2c(c1)C(C)=CC(C)(C)N2C(=O)CNCc1ccc2c(c1)OCO2`: the activation was -18.1%.
To `CN(C(=O)c1ccc(NC(=O)Cc2cccc(NC(=O)C3CCN(C(=O)c4ccccc4)CC3)c2)cc1)C1CC1` belongs -6.22%; to `CCNC(=O)c1cc2c(c(-c3cccc(-c4cncnc4)c3)n1)[C@H](CCO)N(C(C)=O)C2`, -0.81%.
The same measure for `N/C(=N\S(=O)(=O)c1cc(C(F)(F)F)cc(C(F)(F)F)c1)c1cccs1`: 31.8% (active); for `O=C1CCCC(O)=C1C=NCCc1ccccc1`: 2.15%.
In the case of `CC(=O)c1ccc(OCCCC(=O)Nc2ccc(C)c(S(=O)(=O)N3CCOCC3)c2)cc1`, the activation was 4.29%.
To `Cc1cccc(NC(=O)c2cc(S(=O)(=O)N3CCC4(CC3)OCCO4)ccc2F)c1` belongs -2.45%; to `CC(=O)N1CCN(C(=O)c2cc(-c3ccc(Cl)s3)nc3ccccc23)CC1`, -0.1%; to `Cc1oc2cc([N+](=O)[O-])c(O)c([N+](=O)[O-])c2c1C(=O)c1ccc(Br)cc1`, -3.12%.
The same measure for `O=C1CCc2cc(S(=O)(=O)N3CCC(C(=O)NCc4ccccc4Cl)CC3)ccc2N1`: 19.6% (active); for `CC(C)COP(=O)(c1ccc(N(C)C)cc1)C(Nc1ccccc1)c1cccnc1` (stereo not drawn): -1.14%.
To `O=C1C=C(c2cccc(Cl)c2)C[C@@H](c2ccc(F)cc2)C1` belongs -0.66%.
With `Cc1noc(C)c1S(=O)(=O)N(CC(=O)Nc1ccc2c(c1)OCCO2)c1ccc(C(C)C)cc1`, the activation was 18.8% (active).
As for `CC1(C)CCSC(/C=C/c2ccccc2)=N1`, the activation is -2.29%.
`CSc1nsc(SCC(=O)Nc2cc(C(=O)O)ccc2C)n1`: the activation is 15.6% (active).
To `Cc1ccc(C(=O)Nc2ccccc2-c2ccccc2)cc1S(=O)(=O)Nc1ccccc1` belongs 5.68%; to `COCCCN1C(=O)c2ccc(C(=O)OCC(=O)NCc3ccccc3OC)cc2C1=O`, -1.38%; to `COc1cc2sc(C)nc2cc1C`, -1.33%.
The same measure for `CC(=O)N1c2ccc(S(=O)(=O)N3CCC(C(=O)NC4CCCC(C)C4C)CC3)cc2CC1C` (stereo not drawn): -2.05%; for `Cc1cccc(N2CC(C)Cn3c2nc2c3c(=O)n(CC(=O)OCc3ccccc3)c(=O)n2C)c1` (stereo not drawn): 0.76%.
The same measure for `Cc1ccc2nc(NC(=O)C3CCN(S(=O)(=O)c4ccc5c(c4)oc(=O)n5C)CC3)sc2c1`: -3.71%; for `COc1ccc(/C=N/Nc2ccccc2C(=O)O)cc1`: 15.9% (active).
Regarding `CCS(=O)(=O)Nc1ccc(C2=NN(S(=O)(=O)c3ccc(F)cc3)C(c3ccco3)C2)cc1` (stereo not drawn), the activation was -6.66%.
The same measure for `OC(COc1ccc(F)cc1Cl)CN1CCc2ccccc2C1` (stereo not drawn): -18.7%; for `CNCC(O)c1ccc(O)c(O)c1` (stereo not drawn): 26.5% (active).
For `CCOC(=O)c1ccc(NC(=O)CS(=O)(=O)c2cn(CC)c3ccccc23)cc1`, the activation was -0.07%.
The same measure for `O=C1CCCc2c1[nH]c1ccc(Br)cc21`: 1.31%; for `CC(C)c1cc(C(=O)O)on1`: 16.1% (active); for `C/C(CC(=O)NC(C)(C)C)=N\NC(=O)c1ccco1`: 5.46%.
As to `CCn1cc(C(=O)N2CC=C(c3ccccc3)CC2)c(=O)c2ccc(C)nc21`, the activation was -3.76%.
The same measure for `CCOc1cc(C(=O)OCC(=O)Nc2cccc(C)c2)ccc1OCC(=O)N1CCOCC1`: -2.12%; for `COc1cc2ccc(C(C)=O)c(O)c2cc1OC`: -4.06%.
To `O=C(CN(Cc1ccc(Br)cc1)S(=O)(=O)c1ccccc1)NCc1ccncc1` belongs -1.63%.
Consider `CCCCN(C(=O)c1ccc(C)o1)c1c(N)n(CCCC)c(=O)[nH]c1=O`, for which the activation is -12.3%.
To `CCCCC(CC)CNC(=O)CCCCn1c(=O)[nH]c2ccsc2c1=O` (stereo not drawn) belongs 15.6% (active); to `COC(=O)COc1ccc(C2NC(=O)NC(C)=C2C(=O)NCc2ccccc2)cc1OC` (stereo not drawn), -4.71%; to `Cc1ccc(C2(c3ccc(C)cc3)NC(=O)N(Cc3c(C)noc3C)C2=O)cc1`, -0.69%.
On to `COc1ccc(C(=O)OCC(=O)NC(=O)CCSc2ccccc2)cc1`, for which the activation was 1.32%.
The same measure for `Nc1[nH][nH]c(=O)c1N=Nc1ccc2c(c1)OCO2`: -2.91%; for `O=C(COC(=O)CNC(=O)C1CCCCC1)NCc1ccccc1`: 4.87%.
To `COC(=O)[C@@]1(Cc2ccc(F)cc2)[C@H]2c3cc(C(=O)N(C)C)n(CCc4c[nH]c5ccc(OC)cc45)c3C[C@H]2CN1C(=O)c1ccccc1` belongs 19.8% (active); to `COCCCN(C(=O)CSCc1ccc(C)cc1)c1c(N)n(Cc2ccccc2)c(=O)[nH]c1=O`, 7.86%.
The same measure for `O=C(NCc1ccccc1CN1CCCC1)C1CCN(S(=O)(=O)c2ccc(Cl)cc2)CC1`: -12.7%; for `O=C(CSc1nnc(-c2ccncc2)o1)Nc1cccc(Cl)c1`: -0.76%.
As for `CCOC(=O)/C=C/c1ccc(C(F)(F)F)cc1S(=O)(=O)NC(C)(C)C`, the activation was -0.74%.
As for `CN(C)C(=O)c1nc2ccc(Cl)cn2c1CN1CCN(c2ncccn2)CC1`, the activation is 1.37%.
To `COC(=O)[C@]12CCCCC=C1N(Cc1ccc3c(c1)OCO3)C(=O)[C@H](CC(=O)N1CCOCC1)C2` belongs 2.87%; to `O=C(c1ccc(Br)o1)N1CCN(CCOc2ccccc2)CC1`, -0.54%.
To `CCCCn1c(N)c(N(CC(C)C)C(=O)CN(C)S(=O)(=O)c2ccc(F)cc2)c(=O)[nH]c1=O` belongs 2.45%; to `COCCN(Cc1cc2cc3c(cc2nc1Cl)OCO3)C(=O)c1cccc(C)c1`, 16.6% (active); to `C[C@H](CO)N1C[C@H](C)[C@@H](CN(C)S(=O)(=O)c2ccc(F)cc2)Oc2c(NC(=O)Nc3ccccc3)cccc2C1=O`, 1.16%.
To `O=C(NCc1ccccc1Cl)C1CCN(S(=O)(=O)N2CCOCC2)CC1` belongs 2.15%.
Turning to `N#Cc1c(NC(=O)C2CCCO2)sc2c1CCCCC2` (stereo not drawn), the activation is 0.23%.
To `C=C(C)C(=O)Nc1cccc(C2=NOC3(C2)C[C@H](C(N)=O)N(C(=O)C(c2ccccc2)c2ccccc2)C3)c1` (stereo partly drawn) belongs 5.68%; to `O=C(COC(=O)c1ccc(S(=O)(=O)N2CCc3ccccc3C2)cc1)NC(=O)NCc1ccco1`, -5.24%; to `CC(=O)NCC(=O)N(C)C(C(=O)Nc1ccc2c(c1)OCCO2)c1ccccc1` (stereo not drawn), 1.2%.
To `O=C(c1ccncc1)N1CCN(c2ccc3ccccc3n2)CC1` belongs 25.6% (active); to `CC1CCCC(NC(=O)c2cc(-c3ccncc3)nc3ccccc23)C1C` (stereo not drawn), -0.93%.
The same measure for `O=C(CSc1nnc(N2CCOCC2)n1-c1cccc(F)c1)N1CCN(c2ccccn2)CC1`: -5.52%; for `Cc1ccccc1NC(=O)CCOc1ccccc1`: 4.29%; for `Cc1cc(C)n(S(=O)(=O)c2cccc([N+](=O)[O-])c2)n1`: 18.4% (active).
Take `CCOCCCN1C(=O)C2C(C(=O)Nc3ccc(OCC)cc3)C3C=CC2(O3)C1C(=O)NC1CCCCC1` (stereo not drawn): the activation was 6.26%.
To `COc1cc(OC)cc(C(=O)NNC(=O)CCOc2ccccc2OC)c1` belongs -0.14%.
